Rows were chosen to be rich in hits. Some 9% of all compounds tested hit in one or more screens of this group.
PLK1 PBD inh: qHTS for Inhibitors of PLK1-PDB (polo-like kinase 1 - polo-box domain): Primary Screen. Plk1 PBD binding of FITC phosphopeptide, fluorescence polarization. Potency, µM, most hits filed as inhibitors. 360,000 tested, 2.8% active. AID 720504, 2013; also: series mostly up to about 57 µM; nearly all actives have a fitted effect of over 65% in size
BAZ2B block: qHTS Assay for Inhibitors of BAZ2B. Bromodomain adjacent to zinc finger domain protein 2B (Homo sapiens), Q9UIF8. AlphaScreen BAZ2B-H3K14Ac peptide displacement. 360,000 tested, 4.4% active. Potency, µM (series often up to 114 µM), hits mostly inhibitors; also: nearly all actives have a fitted effect of over 60% in size
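AlphaScreen luminescence quantifies BAZ2B engagement of H3K14Ac peptide; the protein and biotinylated peptide are both at 50 nM final, buffer PBS pH 7.4 with 0.01% Tween-20, all steps at room temperature.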
JMJD2A Tudor inh: qHTS Assay for Inhibitors of JMJD2A-Tudor Domain; Lysine-specific demethylase 4A (Homo sapiens), O75164; AlphaScreen JMJD2A-Tudor / H3K4me3 peptide binding; Potency, µM (doses to about 114 µM), hits mostly inhibitors; 390,000 tested, 4.4% active; AID 504339, 2011; also: nearly all actives have a fitted effect of over 50% in size
Target sequence (O75164 whole entry, looked up, the tested form may be a part): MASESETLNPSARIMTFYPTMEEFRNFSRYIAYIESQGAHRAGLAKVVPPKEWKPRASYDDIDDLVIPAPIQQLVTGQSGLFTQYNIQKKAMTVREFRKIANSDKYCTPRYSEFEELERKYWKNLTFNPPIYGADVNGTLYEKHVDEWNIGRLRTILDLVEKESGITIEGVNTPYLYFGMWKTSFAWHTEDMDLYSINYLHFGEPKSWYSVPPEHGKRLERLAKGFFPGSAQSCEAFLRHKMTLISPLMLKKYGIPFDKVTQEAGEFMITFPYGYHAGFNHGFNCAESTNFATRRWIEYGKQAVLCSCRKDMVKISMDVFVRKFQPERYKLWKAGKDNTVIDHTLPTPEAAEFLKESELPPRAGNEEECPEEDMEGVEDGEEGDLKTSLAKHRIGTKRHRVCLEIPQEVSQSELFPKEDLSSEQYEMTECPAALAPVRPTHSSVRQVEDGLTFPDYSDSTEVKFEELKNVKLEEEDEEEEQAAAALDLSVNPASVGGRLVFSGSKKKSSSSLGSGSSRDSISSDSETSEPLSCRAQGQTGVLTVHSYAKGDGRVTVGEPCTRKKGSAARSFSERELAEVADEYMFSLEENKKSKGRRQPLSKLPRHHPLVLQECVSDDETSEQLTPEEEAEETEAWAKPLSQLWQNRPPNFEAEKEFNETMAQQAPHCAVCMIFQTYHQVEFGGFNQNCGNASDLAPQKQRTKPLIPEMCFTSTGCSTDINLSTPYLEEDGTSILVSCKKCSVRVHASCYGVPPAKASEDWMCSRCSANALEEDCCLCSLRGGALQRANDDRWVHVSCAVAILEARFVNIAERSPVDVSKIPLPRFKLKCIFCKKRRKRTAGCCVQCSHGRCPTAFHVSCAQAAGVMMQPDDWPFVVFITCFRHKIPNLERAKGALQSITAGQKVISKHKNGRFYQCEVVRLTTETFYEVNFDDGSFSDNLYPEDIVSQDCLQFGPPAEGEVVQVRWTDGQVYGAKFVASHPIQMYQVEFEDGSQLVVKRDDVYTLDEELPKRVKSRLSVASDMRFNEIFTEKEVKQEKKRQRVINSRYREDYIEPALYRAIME
ALOX12 inh: Primary qHTS assay for inhibitors of human arachidonate 12S-lipoxygenase (ALOX12): Round 2. Potency, µM (doses to about 108 µM), hits mostly inhibitors. 580,000 tested, 1.1% active. Polyunsaturated fatty acid lipoxygenase ALOX12 (Homo sapiens), P18054. purified 12hLO, xylenol orange hydroperoxide absorbance. AID 1671190, 2021
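Purified human 12hLO (150 nM final) in 25 mM Hepes, 0.01% Triton X-100, pH 7.0 was preincubated 15 min at room temperature with compound. Then 40 uM arachidonic acid was added, 30 min. Hydroperoxide was read by Fe-XO absorbance ratio 573/405 nm.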
G9a inh: qHTS Assay for Inhibitors of Histone Lysine Methyltransferase G9a. Potency, µM (series often up to 102 µM), hits mostly inhibitors. G9a H3K9 monomethylation, AlphaScreen, 2 h. AID 504332, 2011. Histone-lysine N-methyltransferase EHMT2 (Homo sapiens), Q96KQ7. 350,000 tested, 8.8% active; also: nearly all actives have a fitted effect of over 75% in size
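Quantitative HTS format: methyltransferase activity on a biotin-tagged H3K9 peptide is measured by AlphaScreen, using a rabbit anti-monomethyl-H3K9 antibody with streptavidin donor and anti-IgG acceptor beads. Final levels are 20 nM enzyme, 500 nM peptide, 20 uM SAM; 2 h RT.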
HP1b chromo inh: HTS for Inhibitors of HP1-beta Chromodomain Interactions with Methylated Histone Tails; 390,000 tested, 0.56% active; Potency, µM (top dose mostly 114 µM), most hits filed as inhibitors; AlphaScreen HP1-beta / biotin-H3K9me3 peptide binding; Chromobox protein homolog 1 (Homo sapiens), P83916; also: nearly all actives have a fitted effect of over 70% in size
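HP1-beta protein (50 nM final) preincubated 30 min at room temperature with biotinylated H3(1-18)K9me3 peptide (50 nM) in PBS pH 7.4, 0.01% Tween-20, then compound added for 30 min. AlphaScreen streptavidin donor/nickel chelate acceptor beads (10 ug/mL final), 30 min dark, luminescence read.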
Of the large screens only hits and unclear results are named; the others gave an inactive call. Calls follow the shape of the dose curve; as a rule, active = well fitted curve in the direction sought with a large enough effect; inconclusive = small, poorly fitted or top-dose-only effect, or another doubt; inactive = no such curve, though single readings can be large; an effect the other way counts as inactive or inconclusive.

CCc1cccc(NC(=O)Cn2c3[n+](c4ccc(C(F)(F)F)cc42)CCCCC3)c1	ALOX12 inh inconclusive, G9a inh 5.6µM
C[C@H](CO)N1C[C@H](C)[C@@H](CN(C)C(=O)c2cnccn2)Oc2cc(C#CCC3CCCC3)ccc2S1(=O)=O	ALOX12 inh 35µM (no result: BAZ2B block, JMJD2A Tudor inh, G9a inh, HP1b chromo inh)
CCOC(=O)N1CCC(N2C(=O)c3ccccc3C2Nc2ccc(S(=O)(=O)N3CCCCC3)cc2)CC1 (configuration not stated)	G9a inh 40µM (no result: PLK1 PBD inh, JMJD2A Tudor inh, ALOX12 inh, HP1b chromo inh)
Cc1cccc(-n2ncnc2-c2cc3c(n(-c4ccccc4)c2=O)CC(C)(C)CC3=O)c1C	none (no result: PLK1 PBD inh, BAZ2B block, JMJD2A Tudor inh, G9a inh, HP1b chromo inh)
CCc1nnc(SCc2ccc(OC)c(Br)c2)n1N	none
c1ccc(NC(c2ccccc2)c2ccncc2)cc1 (configuration not stated)	ALOX12 inh inconclusive, G9a inh 31.6µM
COc1cc(/C=C/C(=O)OCc2cn3cc(Cl)ccc3n2)ccc1O	none
N#Cc1c(-c2ccc(F)cc2)cc(-c2ccccc2)nc1SCC(=O)NCC(=O)O	PLK1 PBD inh 19µM, BAZ2B block 50µM, JMJD2A Tudor inh 79µM, ALOX12 inh inconclusive, HP1b chromo inh inconclusive (no result: G9a inh)
O=C(NC1CCCC(C(F)(F)F)C1)c1ccc([N+](=O)[O-])o1 (configuration not stated)	none (no result: BAZ2B block, G9a inh)
CCOCCCn1c(=S)[nH]c2cc(C(=O)NCCCN(CC)CC)ccc2c1=O	G9a inh 8.9µM
O=C(/C=C/c1ccccc1)c1ccccc1	none
CS(=O)(=O)N1CCN(C2Cc3ccccc3C2)CC1	none
CCS(=O)(=O)N1CCC(C(=O)N2CCN(c3cc(Cl)ccc3C)CC2)CC1	none (no result: PLK1 PBD inh, BAZ2B block, JMJD2A Tudor inh, G9a inh, HP1b chromo inh)
NC(=O)C1CCN(C(=O)COc2ccc3c4c(c(=O)oc3c2)CCCC4)CC1	BAZ2B block inconclusive
N=c1sccn1CC(=O)Nc1ccc(S(N)(=O)=O)cc1	none
O=C(O)CC1(O)C(=O)N(Cc2ccccc2)c2ccccc21 (configuration not stated)	none (no result: G9a inh)
Cc1cccc(N2C(=O)CC(SC(=Nc3ccccc3)Nc3ccccc3)C2=O)c1 (configuration not stated)	none
O=C(/C=C\c1ccco1)Nc1nc(-c2ccc3ccccc3c2)cs1	BAZ2B block inconclusive, ALOX12 inh inconclusive, G9a inh 50µM
CCOC(=O)c1ccc(-n2c(CN3CCC(C(N)=O)CC3)nc3ccc([N+](=O)[O-])cc3c2=O)cc1	G9a inh inconclusive (no result: BAZ2B block)
O=C(Cn1ccc(=O)[nH]c1=O)c1ccc([N+](=O)[O-])o1	none (no result: BAZ2B block, JMJD2A Tudor inh, G9a inh, HP1b chromo inh)
CCOC(=O)C1=C(CSc2nc3c(cc2C#N)CCC3)OC(N)=C(C#N)C1c1ccccc1 (configuration not stated)	PLK1 PBD inh 17µM, JMJD2A Tudor inh 25µM, ALOX12 inh inconclusive
CNC(=S)NNc1nc(C)cc(C)n1	JMJD2A Tudor inh inconclusive, ALOX12 inh inconclusive, G9a inh 1.3µM, HP1b chromo inh 79µM
Cn1c2ccccc2c2nnc(SCC(=O)Nc3cccc(O)c3)nc21	ALOX12 inh inconclusive, G9a inh 71µM
CCC(=O)Oc1c(Sc2ccc(C)cc2)c(C)nn1-c1ccccc1	ALOX12 inh inconclusive, G9a inh 10µM (no result: PLK1 PBD inh)
COc1ccccc1C(=O)NCCCCNC(=O)c1ccccc1OC	none (no result: BAZ2B block, G9a inh)
O=C(O)C(SC(C(=O)O)c1ccccc1)c1ccccc1 (configuration not stated)	JMJD2A Tudor inh 56µM (no result: BAZ2B block, G9a inh)
Cc1ccccc1-c1nsc(SCC(=O)NCc2ccc3c(c2)OCO3)n1	PLK1 PBD inh inconclusive, G9a inh 35µM
CC(C)(C)c1nc(C#N)c(NCC(c2cccs2)N2CCOCC2)o1 (configuration not stated)	none (no result: PLK1 PBD inh, BAZ2B block, JMJD2A Tudor inh, G9a inh, HP1b chromo inh)
COCCCn1c(CCn2cc(Cl)cn2)n[nH]c1=S	none (no result: PLK1 PBD inh, BAZ2B block, JMJD2A Tudor inh, G9a inh, HP1b chromo inh)
COc1cccc(CNC2CCCCCCC2)c1OC	BAZ2B block inconclusive, JMJD2A Tudor inh 35µM (no result: G9a inh)
O=C(Cc1cnn(-c2ccccc2)c1)c1ccc(O)c(O)c1O	PLK1 PBD inh inconclusive, BAZ2B block inconclusive, JMJD2A Tudor inh inconclusive, ALOX12 inh inconclusive, G9a inh 13µM, HP1b chromo inh inconclusive
O=C(C1CCN(S(=O)(=O)c2ccccc2)CC1)N1CCN(c2ccccc2F)CC1	none
Cn1c(=O)c2c(nc(CN3CCN(C(=O)c4ccco4)CC3)n2Cc2ccc(Cl)cc2)n(C)c1=O	BAZ2B block inconclusive, G9a inh 50µM
Cc1nn(CC(=O)N[C@@H]2CCOC[C@H]2OCCO)c(=O)c2ccccc12	none (no result: PLK1 PBD inh, BAZ2B block, JMJD2A Tudor inh, G9a inh, HP1b chromo inh)
O=c1[nH]c2ccccc2c(O)c1-c1ccccc1[N+](=O)[O-]	PLK1 PBD inh 23.8µM
CCc1ccc(C2CC(c3ccccc3)n3ncnc3N2)cc1 (configuration not stated)	G9a inh 79µM
COc1ccc(N2CCN(C(=O)c3cc4c(C)nc5ccccc5c4o3)CC2)cc1	JMJD2A Tudor inh 56µM, G9a inh 50µM, HP1b chromo inh inconclusive
O=C(NNc1cccc([N+](=O)[O-])c1)/C(=C\c1cccnc1)NC(=O)c1ccccc1	G9a inh 50µM
COc1cccc(N2CC(C(=O)NCCc3ccc(F)cc3)NC2=O)c1 (configuration not stated)	none (no result: PLK1 PBD inh, BAZ2B block, JMJD2A Tudor inh, G9a inh, HP1b chromo inh)

Screens deposited in PubChem by National Center for Advancing Translational Sciences (NCATS).
